# DRD3 agonist = D3 dopamine receptor (human) agonism | D3R DiscoveRx beta-arrestin cells, luminescence, 90 min | max activation, % | actives 0.58% (n = 410,000); in the data active = max activation above about 30%; note: 0% is about no effect
# Target sequence (P35462 whole entry, looked up): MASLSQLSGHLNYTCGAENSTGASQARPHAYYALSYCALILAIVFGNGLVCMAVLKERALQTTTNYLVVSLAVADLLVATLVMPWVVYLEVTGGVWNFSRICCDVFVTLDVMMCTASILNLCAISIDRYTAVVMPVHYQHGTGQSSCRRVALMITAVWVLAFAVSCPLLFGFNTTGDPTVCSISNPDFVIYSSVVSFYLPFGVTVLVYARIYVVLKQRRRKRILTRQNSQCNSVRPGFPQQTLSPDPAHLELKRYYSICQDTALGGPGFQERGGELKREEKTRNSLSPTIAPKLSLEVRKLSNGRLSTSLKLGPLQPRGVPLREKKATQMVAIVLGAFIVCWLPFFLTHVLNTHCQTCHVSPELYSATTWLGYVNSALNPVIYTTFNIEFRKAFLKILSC
#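 Cells at 1500/well, incubated overnight, then treated with pinned compounds (dopamine as control) for 90 min at 37 degrees C. DiscoveRx reagent added for 30 - 60 minutes at room temperature; luminescence read.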
# ClpP mod = qHTS Assay for Activators of ClpP. purified B. subtilis ClpP, FRET peptide cleavage, 20 min. Potency, µM (top dose mostly 57.5 µM), without a hit: at the top dose activity change, negative = active. actives 1.9% (n = 340,000). AID 651965, 2013; active = well fitted falling curve with a large enough effect; inconclusive = small, poorly fitted or top-dose-only effect; inactive = no such curve, though single readings can be large or run the other way; note: potency is the fitted concentration of half-maximal effect; the source files actives as falling curves though it sought activators and does not explain the sign; nearly all actives have a fitted effect of over 65% in size
#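 Purified B. subtilis ClpP, 10 microg/mL final in Tris/HCl pH8 with KCl, BSA, glycerol and Tween-20, cleaved an Abz/nitrotyrosine-quenched decapeptide. Fluorescence (ex 320, em 430) was read at 0 and 20 min at room temperature. Delta was normalized to 5.8 microM ADEP and DMSO/no-enzyme controls.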
# DT40 TDP1 no CPT = qHTS for Inhibitors of human tyrosyl-DNA phosphodiesterase 1 (TDP1): qHTS in cells in absence of CPT | DT40 Tdp1-/- hTDP1 cells, no CPT, ATP luminescence, 48 h | Potency, µM (doses to about 46.2 µM), for the others: top-dose activity change, negative = growth inhibition, actives largely listed as inhibitors | actives 15% (n = 420,000); note: potency is the fitted concentration of half-maximal effect; % is set by controls: 0 for no effect and ±100 for the full control effect; nearly all actives have a fitted effect of over 55% in size
#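 Luminescent ATP content (CellTiter-Glo) served as the growth readout. Knockout chicken DT40 cells expressing human TDP1 were exposed to compounds without camptothecin for a minimum 48 hr at 37 °C.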
# TDP1 cell CPT = DT40-hTDP1 cell growth loss with CPT; chicken DT40 Tdp1-/-;hTDP1 cells + 20 nM CPT, ATP luminescence, 48 h; Potency, µM (highest dose often 46.2 µM), without a hit: top-dose activity change, negative = growth inhibition, usual class: inhibitors; actives 12% (n = 420,000); note: potency is the fitted concentration of half-maximal effect; % is set by controls: 0 for no effect and ±100 for the full control effect; nearly all actives have a fitted effect of over 55% in size
#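 Chicken DT40 Tdp1-/- cells stably complemented with human TDP1 were seeded at 400 cells/well in medium containing 20 nM camptothecin, exposed to pin-transferred compounds, and grown at 37 °C for at least 48 hr. Viability was read as ATP luminescence.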
# D3 antag = antagonists of human D3 dopamine receptor. AID 652054. D3R cells, DiscoveRx beta-arrestin luminescence, antagonist mode; active compounds read low. actives 2.5% (n = 360,000). max response, negative = inhibition, %. P35462; in the data active = max response below about -50%; inconclusive = no clear call, values can overlap the other calls; note: % is set by controls: 0 for no effect and ±100 for the full control effect
#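 Cells plated overnight at 1500 cells/well, then exposed to library compounds with dopamine controls for 90 minutes at 37 degrees C. DiscoveRx reagent added for 30–60 minutes at room temperature; luminescence read, quantitative HTS format.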
# IL1B secr inh = inflammasome signaling inhibition, IL-1 beta readout. THP-1 LPS/ATP IL-1B secretion, AlphaLISA, 16 h; active compounds read low. activity change, % at 57.5 µM. actives 4.7% (n = 360,000). AID 743279; in the data active = activity change below about -50%; inconclusive = mostly about -30% to -49%; note: % is set by controls: 0 for no effect and ±100 for the full control effect
#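 THP-1 cells pretreated 1 hr with compounds (up to 57.5 uM final), then stimulated with LPS (250 ng/mL final) plus ATP (1.25 mM final); secreted IL-1B measured by AlphaLISA after 16 hr, decreased signal indicating inhibition.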
# Starred values were filed as active, the others as inactive; ? = inconclusive; . = no result shown. Shown are actives, neighbours in structure and some others; about 21% of the full set was active somewhere. Unless noted, calls come from the whole dose curve; as a rule, active = well fitted inhibition curve with a large enough effect; inconclusive = small, poorly fitted or top-dose-only effect; inactive = flat fitted curve, though single readings scatter.
SMILES,DRD3 agonist,ClpP mod,DT40 TDP1 no CPT,TDP1 cell CPT,D3 antag,IL1B secr inh
COc1ccc(OC)c(/C=N/NC(=O)CCCC(=O)Nc2cccc(Br)c2)c1,-25.3,25.1µM*,-27.1%,-6.2%,-19.4,-0.9
COc1ccc(-c2nc(CS(=O)CC(=O)NCc3ccc(F)cc3)c(C)o2)cc1 (centres undefined),-10.5,-22.1%,-4.6%,?,-18.8,-15.1
O=C(NCc1nnc2n1CCN(Cc1cc(F)cc(F)c1)CC2)c1cccc(F)c1,.,.,4.61µM*,4.11µM*,.,.
NC1(C(=O)O)CC(C(=O)O)C1 (centres undefined),.,.,-4.9%,-2.2%,.,.
COc1ccc(-c2ccc3c(c2)c(C#Cc2ccsc2)c(-c2cc(OC)cc(OC)c2)n3C)cc1,-11.6,3.7%,?,-0.1%,0.1,21.4
CC1CCC(NC(=O)c2ccc(CS(=O)(=O)c3c(Cl)cccc3Cl)o2)CC1 (centres undefined),7.4,-0.6%,?,14.6µM*,.,.
COc1ccc(N2C(=O)/C(=C/c3ccc([N+](=O)[O-])cc3)C=C2c2ccccc2)cc1,-5.4,-1.2%,2.91µM*,3.66µM*,-12.3,?
CN(Cc1cn(Cc2cccc(C(F)(F)F)c2)nn1)C1CN(Cc2cn(Cc3cccc(C(F)(F)F)c3)nn2)S(=O)(=O)C1 (centres undefined),-5.8,2.0%,13µM*,13µM*,-28.2,?
CCCCCCCCCCCCCCCCCCNC(=O)OC1CCN(C(=O)OC[C@H](COC(=O)N(Cc2cccc[n+]2CC)C(=O)c2ccccc2OC)OC)CC1,-22.8,.,11.9µM*,11.9µM*,.,.
COc1ccc(S(=O)(=O)N2CC3CCCN3c3ccc(C(F)(F)F)cc32)cc1 (centres undefined),-2.8,-4.9%,?,25.9µM*,4.5,?
CCSc1nnc2c(n1)OC(c1cc(OC)c(OC)c(OC)c1)Nc1ccccc1-2 (centres undefined),-0.9,-8.4%,-13.6%,-0.9%,.,.
CSCc1ccc(C(=O)OCc2nc3ccccc3s2)o1,1.0,.,-2.0%,?,4.6,16.5
Cc1ccc(S(=O)(=O)n2nccc2-c2c(-c3ccc(Cl)cc3)noc2C)cc1,8.7,.,16.4µM*,?,14.8,-13.9
CCOc1ccc(CNC(=O)CCS(=O)(=O)Cc2ccc(C)cc2)cc1OC,3.8,25.1µM*,-22.2%,-9.2%,-7.3,-9.0
CCCCCNC(=O)C(c1cccc2ccccc12)n1c(=O)c(-c2ccccc2)nc2ccccc21 (centres undefined),-1.6,?,14.6µM*,13µM*,9.8,0.0
COc1cc(OC)c(NS(=O)(=O)c2c(C(=O)N3CCCCC3)c(C)n(C)c2C)cc1Cl,3.2,1.2%,1.2%,1.4%,0.6,-12.7
OCc1ccnc2c(O)cccc12,-7.0,-2.9%,?,?,4.5,14.9
O=C(O)c1cccc(NS(=O)(=O)c2ccc(-c3ccc(S(=O)(=O)Nc4cccc(C(=O)O)c4)cc3)cc2)c1,-0.4,-11.1%,-8.0%,2.1%,-18.5,3.3
NC1=NC(=O)/C(=C/c2cn(CCC(=O)O)nc2-c2ccc(Cl)cc2)S1,-7.9,-7.9%,-21.7%,-16.7%,-18.4,0.0
CC1CCN(C(=O)CCCNC(=O)Cn2cnc3sc4c(c3c2=O)CCCC4)CC1,14.7,-0.2%,-17.3%,-24.4%,3.1,33.5
CC(=O)c1cccc(NC(=O)COc2cc(C)on2)c1,-0.4,-1.3%,-0.6%,16.1%,2.1,-4.4
COc1ccc2c(c1)CC[C@@H]1[C@@H]2CC[C@]2(C)[C@@H](C(C)=O)C[C@@H]12,-2.2,1.1%,?,?,-14.3,12.5
Cc1noc(C)c1COC(=O)C1CCN(S(=O)(=O)c2c(Cl)cccc2Cl)CC1,0.4,0.6%,-0.2%,-2.1%,5.4,8.5
Cc1nc(NCc2ccco2)c2c3c(sc2n1)CCC3,4.7,-1.6%,13µM*,13µM*,5.0,-80.3*
COc1ccc(NC(=O)c2cc(-c3ccncc3)nc3ccc(Br)cc23)cc1OC,7.1,-0.5%,20.6µM*,?,87.9,-5.5
Cc1cc(C)c(C)c(S(=O)(=O)N2CCN(C(=O)C3CCC3)CC2)c1C,10.3,.,?,-27.4%,0.4,-2.3
CCOc1ccc(N(CC(=O)Nc2ccc(C)c(C)c2)S(=O)(=O)c2c(C)noc2C)cc1,-12.9,-5.1%,10.3µM*,9.2µM*,-65.7*,-24.0
CN(C)CCN(Cc1ccccc1)c1nccc(N(C)C)c1C#N,-17.3,-15.9%,-9.6%,-14.9%,?,-7.2
COC(=O)Nc1ccc(S(=O)(=O)N2CCCc3ccccc32)cc1,-9.8,0.3%,2.31µM*,2.59µM*,-16.4,49.5
